Results on 45 compounds are retold here after PubChem BioAssay AID504332 (National Center for Advancing Translational Sciences (NCATS), 2011).

The whole screen tested about 350,000 compounds, of which about 31,000 (8.9%) were called active. Roughly 15% stayed inconclusive and do not appear here. The call rests on the fitted dose curve; in most records, active means well fitted inhibition curve with a large enough effect; inconclusive means small, poorly fitted or top-dose-only effect; inactive means no such curve, though single readings can be large or run the other way. This excerpt belongs to a sample that is enriched for actives.
On the % scale 0 is the no-effect control and ±100 the full control effect; potency means the concentration at half of the fitted maximal effect.

The target in this assay is Histone-lysine N-methyltransferase EHMT2 (Homo sapiens) (UniProt Q96KQ7). Put plainly: qHTS Assay for Inhibitors of Histone Lysine Methyltransferase G9a. Further: nearly all actives have a fitted effect of over 75% in size. To be noted: G9a H3K9 monomethylation, AlphaScreen, 2 h; series mostly up to 59 µM; activity, negative = inhibition: at the top concentration. From the text: Methylated lysines, on the N-terminal tails of histone proteins serve as epigenetic markers to recruit factors that can then modify local chromatin structure to lead to functional consequences. G9a and other members of the SUV39 family of the SET domain-containing superfamily of histone lysine methyltransferases (HMT) have been identified to specifically methylate Lys9 of histone H3 (H3K9). G9a catalyzes the mono- and di-methylation of H3K9 in mammalian euchromatic regions, where the resulting H3K9me2 is indicative of transcriptional repression. […] The inhibition of G9a will result in transcriptional activation and work synergistically with DNA methyltransferase and histone deacetylase inhibitors, to kill cancer cells. This qHTS assay for identification of G9a inhibitors is a chemiluminescence based AlphaScreen (PerkinElmer). Methylation of biotinylated-histone peptide is measured through specific antibody-based detection, in conjunction with streptavidin-coated donor and anti-IgG antibody-coated acceptor beads. The method is particularly well suited for detection of inhibitors acting by the desired histone peptide competitive mechanism and is applicable to testing other HMTs. Although AlphaScreen has significant advantages with its utility in a variety of epigenetic target assays, the primary screening data provided in this deposition should be used with caution due to the prevalence of screening artifacts. An AlphaScreen counterscreen is highly recommended to be run against any putative actives to eliminate non specific artifacts. Alternatively, one can use other AlphaScreen assays in PubChem to filter out promiscuous hits. Quinn et al. A chemiluminescence-based method for identification of histone lysine methyltransferase inhibitors. Mol Biosyst 6(5): 782-8. 2010. PMID: 20567762 [2] Baell,Holloway. New substructure filters for removal of pan assay interference compounds (PAINS) from screening libraries and for their exclusion in bioassays. J Med Chem. 53(7):2719-40. 2010. PMID: 20131845 NIH Molecular Libraries Probe Production Network [MLPCN] NIH Chemical Genomics Center [NCGC] Structural Genomics Consortium (SGC) NIH Grant: 5U54 MH084681-02
Chain of Histone-lysine N-methyltransferase EHMT2 (Homo sapiens) (Q96KQ7 913-1193 limits assumed): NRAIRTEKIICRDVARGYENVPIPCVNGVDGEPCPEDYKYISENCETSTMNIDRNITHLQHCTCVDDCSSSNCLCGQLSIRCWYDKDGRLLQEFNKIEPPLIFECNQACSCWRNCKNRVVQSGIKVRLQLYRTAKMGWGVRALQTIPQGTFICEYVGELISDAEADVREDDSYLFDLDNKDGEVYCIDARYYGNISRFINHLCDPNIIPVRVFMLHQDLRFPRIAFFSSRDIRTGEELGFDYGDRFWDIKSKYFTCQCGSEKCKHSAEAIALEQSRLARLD
To each well of a 1,536w plate, 2ul of HMT enzyme (final 20nM) were added, using a nanoliter dispenser. The G9a- and GLP-inhibitor BIX-01294 (CID: 25150857) are used as an intraplate control, with a 16-point titration in duplicate. A Kalypsys pin-tool transferred 23nl of library compound solution in DMSO to each well. Following a 15 min incubation of enzyme with compounds at room temperature, 1ul mixture of b-H3K9 peptide substrate (final 500nM) and SAM cofactor (final 20uM) were added. Reactions were allowed to proceed at room temperature for 2 hours. Methylated b-H3K9 peptide product was detected with 0.5 ug/mL rabbit polyclonal anti-monomethyl histone H3K9 antibody (Abcam Inc., Cambridge, MA) and 20 ug/mL each streptavidin-coated donor and anti-rabbit IgG acceptor AlphaScreen beads. Antibody and beads were added in a 1ul dispense, for a final volume of 4ul, and plates were incubated, protected from the light, for 10 min at room temperature. Microplates were then read on an EnVision multilabel plate reader using the 1,536 plate HTS AlphaScreen aperture (excitation time 80 ms, measurement time 240 ms).
(Quantitative high-throughput screening tests each substance at several concentrations.)
As to `CC(=NCc1ccco1)c1c(C(F)(F)F)[nH]n(-c2nc3ccccc3s2)c1=O`, the activity, negative = inhibition was 1.72% [at 12.7 µM] (inactive).
`CCCCN(CC)CCCNC(=O)c1nn(C)c2c1CSc1ccccc1-2`: the “activity, negative = inhibition” value was -31.4% (inactive).
In the case of `CCOC(=O)c1ccccc1NC(=O)COC(=O)C(Cc1c[nH]c2ccccc12)NC(C)=O` (stereo not given), the activity, negative = inhibition was -26.2% [at 102 µM] (inactive).
As to `COc1ccc(/C=C/c2nc(C#N)c(NCc3ccc(F)cc3)o2)cc1OC`, the “activity, negative = inhibition” value is -37.4% (inactive).
As for `Cc1ccc(S(=O)(=O)N2CCN(Cc3cccc(C)c3O)CC2)cc1`, the “activity, negative = inhibition” value was 12.4% (inactive).
Still for that read-out and setting: in the case of `O=C(NCC(c1cccs1)N1CCOCC1)c1cc(Cl)ccc1[N+](=O)[O-]` (stereo not given) it was 3.96% [at 0.501 µM] (inactive); in that of `CCOC(=O)c1ccc(-c2ccc(/C=C(\C#N)C(=O)Nc3ccc(C)cc3)o2)cc1`, -4.08% (inactive); in that of `Cc1ccc2oc3c(c(=O)c2c1)C(c1ccc([N+](=O)[O-])cc1)N(CCCN1CCOCC1)C3=O` (stereo not given), -4.28% (inactive).
Still for that read-out and setting: the value for `C=CCOc1ccc(/C=C2\SC(=S)N(CCC(=O)O)C2=O)cc1` was -6.64% (inactive).
Regarding `CCSc1nnc2c(n1)OC(c1ccc(OCC(=O)O)cc1)Nc1ccccc1-2` (stereo not given), the “activity, negative = inhibition” value was -45.6% (inactive).
On to `COc1ccc2ccn(C)c2c1`, for which the activity, negative = inhibition was -0.398% [at 0.501 µM] (inactive).
Same read-out and setting: the value for `CC(C)(C)c1ccc(C(=O)NCC(c2ccco2)S(=O)(=O)c2ccc(F)cc2)cc1` (stereo not given) was -26.1% (inactive).
In the case of `CCOC(=O)c1scc(-c2ccc(C)cc2)c1S(=O)(=O)Nc1cc(C)ccc1C`, the “activity, negative = inhibition” value was -5.5% (inactive).
As for `CC1=C(C(=O)OCC2CCCCC2)C(c2c(F)cccc2Cl)CC(=O)N1` (stereo not given), the “activity, negative = inhibition” value was 7.87% (inactive).
With `COc1ccc(OCc2cc(C(=O)N3CCCC3)no2)c2ccccc12`, the Potency was 39.8 µM (active).
As to `O=C(c1cccnc1NCc1ccccc1)N1CCOCC1`, the “activity, negative = inhibition” value was -30.2% (inactive).
On the same count and under the same terms, in the case of `CCOc1ccc(OCC)c(NS(=O)(=O)c2ccc3[nH]c(=O)ccc3c2)c1` it was 3% (inactive); in that of `O=C(NCc1ccc2c(c1)OCO2)c1c(O)nc2sccn2c1=O`, -48.6% [at 102 µM] (inactive).
For the compound `O=[N+]([O-])c1cc(C(F)(F)F)ccc1NCCc1ccncc1`, the activity, negative = inhibition is 21.9% [at 102 µM] (inactive).
Still for that read-out and setting: in the case of `COC(=O)C(CC(=O)Nc1cc(C)ccc1C)Nc1ccccc1OC` (stereo not given) it was -11.9% [at 2.33 µM] (inactive); in that of `CN(Cc1ccccc1)C(=O)c1cn(C)c2ccc(S(=O)(=O)N(C)C3CCCCC3)cc2c1=O`, -1.49% (inactive).
Still for that read-out and setting: the value for `Cc1ccc2nc(NC(=O)C3CCN(S(=O)(=O)c4ccc5c(c4)oc(=O)n5C)CC3)sc2c1` was -16.1% [at 102 µM] (inactive); that for `Cc1csc2nc(O)c(C(=O)NCCN3CCOCC3)c(=O)n12` was -4.7% [at 102 µM] (inactive).
As for `COc1cccc(NC(C)=[N+](C)CCNS(=O)(=O)c2ccc(Cl)cc2)c1`, the Potency was 15.8 µM (active).
Consider `Clc1ccc(CN2CCCCCC2)cc1Cl`, for which the Potency is 22.4 µM (active).
With `COc1cc(C(=O)Nc2ccc(OCc3cc(=O)n4cc(C)sc4n3)cc2)cc(OC)c1OC`, the “activity, negative = inhibition” value was -3.43% (inactive).
In the case of `CCOc1cc(-c2nnc(SCC(=O)NC3CCCC3)nc2-c2ccc(OC)c(OCC)c2)ccc1OC`, the Potency was 11.2 µM (active).
`Cc1cc(C)cc(NC(=O)Cn2c(=O)c3ccccc3n3nncc23)c1`: the “activity, negative = inhibition” value was 6% (inactive).
With `CCCn1c(=N)n(CC(O)COc2ccccc2OC)c2ccccc21` (stereo not given), the “activity, negative = inhibition” value was 0.0305% (inactive).
For `COc1ccc(CNC(=O)CSCc2nc(-c3ccccc3F)oc2C)cc1`, the “activity, negative = inhibition” value is -1.95% (inactive).
On to `O=C(CN1CCN(c2ccc(O)cc2)CC1)NC1CCCc2ccccc21` (stereo not given), for which the Potency is 25.1 µM (active).
In the case of `COc1ccc(Br)cc1CNC(=O)c1cc(=O)[nH]c2ccc(S(=O)(=O)N3CCCC3)cc12`, the “activity, negative = inhibition” value was -3.57% (inactive).
`COC(=O)CN1C(=O)[C@H]2[C@@H](C3CC3)N3C(=O)CN(Cc4ccc(-c5ccccc5)cc4)C(=O)[C@@]3(Cc3ccccc3)[C@H]2C1=O`: the “activity, negative = inhibition” value was -1.89% [at 102 µM] (inactive).
Take `O=C(Nc1cccc2cccnc12)c1cccc2c(Br)cccc12`: the “activity, negative = inhibition” value was -2.34% (inactive).
With `COC(=O)c1ccc(NC(=O)CSc2nnc(Cc3cccn3C)n2-c2ccc(F)cc2)cc1`, the Potency was 44.7 µM (active).
As for `O=C(/C=C/c1c(F)cccc1Cl)Nc1nn[nH]n1`, the Potency is 39.8 µM (active).
On to `CN(C)C(=O)N=NC(=O)N(C)C`, for which the Potency is 2.24 µM (active).
As to `CCOC(=O)C1CCCN(S(=O)(=O)c2cc(-c3cc(C)no3)ccc2OC)C1` (stereo not given), the “activity, negative = inhibition” value was -28.7% (inactive).
The same measure, in the same setting: the value for `O=C1OC(/C=C/c2ccccc2)=NC/1=C/c1ccco1` was -5.86% (inactive).
`CCCC12CN3CC(CCC)(CN(C1)C3c1c[nH]c3ccc(OC)cc13)C2=O` (stereo not given): the “activity, negative = inhibition” value was -41.5% (inactive).
Still for that read-out and setting: the value for `O=C(Nc1cc(-c2ccccc2)nn1-c1ccccc1F)c1ccc([N+](=O)[O-])cc1` was -22.8% [at 12.7 µM] (inactive).
Take `O=C(CC1C(=O)N(c2ccccc2)C(=O)N1CCc1cccs1)Nc1ccc(F)cc1` (stereo not given): the “activity, negative = inhibition” value is 5.32% (inactive).
Turning to `CC(NC(=O)Nc1ccc2c(c1)OCO2)c1ccncc1` (stereo not given), the Potency was 50.1 µM (active).
`COc1ccc(NC(=O)C(=O)NCC(c2ccco2)N2CCc3ccccc3C2)cc1` (stereo not given): the activity, negative = inhibition was 24.1% [at 2.33 µM] (inactive).
For `CCOc1cccc2c1N[C@@H](c1ccc(C(=O)O)cc1)[C@H]1CC=C[C@@H]21`, the Potency was 4.47 µM (active).
